From PubChem BioAssay
The list is not random: actives were taken first. Their share in the collection is about 1.6%.
KCNQ2 inh: rat KCNQ2 potassium channel inhibitors, primary screen, cell-based, CHO-K1, FluxOR thallium flux, B-score | AID 2156, 2009 | 310,000 compounds, 1.1% hits | B-score at 10 µM | 20 min; active compounds read low | Potassium voltage-gated channel subfamily KQT member 2 (Rattus norvegicus), O88943;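 active = fluorescence ratio B-score at most minus 3 library SDs, with starting brightness B-score within 2 library SDs, cut at about -5.5 in these data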
KCNQ2 enhance: potentiators of rat KCNQ2 potassium channel | Potassium voltage-gated channel subfamily KQT member 2 (Rattus norvegicus), O88943 | CHO-K1 KCNQ2, FluxOR thallium flux fluorescence; active compounds read high | B-score at 10 µM | 310,000 compounds, 0.54% hits | AID 2239, 2010;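 active = fluorescence ratio B-score at least 3 SD of library B-scores, with initial fluorescence B-score within 3 of them, cut at about 5.3 in these data; same plate scores as AID 2156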;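 note: B-score of peak minus minimum over baseline fluorescence ratio after K+ and Tl+ stimulus; positive B-score means potentiation of KCNQ2 with more thallium influx and brighter signal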
KCNQ2 inh conf: rat KCNQ2 potassium channel inhibitors, confirmation, cell-based, thallium flux; activity change, negative = inhibition, % at 10 µM; KCNQ2-expressing cells, inhibition; active compounds read low; 1,000 compounds, 57% hits; AID 493025, 2011; shares compounds with KCNQ2 inh;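 note: 0% = vehicle wells and values are ratio percent relative to vehicle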
KCNQ1 spec: human KCNQ1 channel inhibition, counter-screen for KCNQ2 inhibitor project, cell-based, FluxOR thallium flux | shares compounds with KCNQ2 inh | KCNQ1-expressing cells, FluxOR thallium flux fluorescence; active compounds read low | activity change, negative = inhibition, % at 10 µM | 1,000 compounds, 15% hits;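 active = activity change at least 3 SD of negative controls below their mean in both duplicate wells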;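 note: CHO cells stably transfected with KCNQ1 and depolarized by potassium stimulus; peak minus minimum fluorescence over baseline after thallium addition; 0% = vehicle negative control and -100% = blank without thallium stimulus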
Target sequence (P51787 whole entry, looked up): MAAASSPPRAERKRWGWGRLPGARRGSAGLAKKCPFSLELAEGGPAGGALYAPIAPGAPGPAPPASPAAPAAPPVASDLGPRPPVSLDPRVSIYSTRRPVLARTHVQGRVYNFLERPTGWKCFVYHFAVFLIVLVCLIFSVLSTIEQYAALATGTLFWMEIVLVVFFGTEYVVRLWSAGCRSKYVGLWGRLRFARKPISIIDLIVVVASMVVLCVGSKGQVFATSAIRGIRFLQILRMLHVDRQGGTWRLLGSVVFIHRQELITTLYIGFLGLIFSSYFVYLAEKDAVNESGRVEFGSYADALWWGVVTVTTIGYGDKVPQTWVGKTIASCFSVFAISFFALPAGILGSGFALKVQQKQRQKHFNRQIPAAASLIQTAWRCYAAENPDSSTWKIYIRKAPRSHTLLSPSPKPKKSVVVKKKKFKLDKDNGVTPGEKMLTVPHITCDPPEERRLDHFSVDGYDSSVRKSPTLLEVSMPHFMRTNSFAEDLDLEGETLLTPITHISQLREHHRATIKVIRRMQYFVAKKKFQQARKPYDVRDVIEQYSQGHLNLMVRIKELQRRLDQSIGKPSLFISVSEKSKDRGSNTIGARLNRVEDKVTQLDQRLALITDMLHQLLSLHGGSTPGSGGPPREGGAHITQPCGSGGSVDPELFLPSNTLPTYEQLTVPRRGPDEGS
CHO Tl ctr: thallium flux change in parental CHO cells, counter-screen for KCNQ2 inhibitor project; 1,000 compounds, 14% hits; activity change, % at 10 µM; active compounds read low; shares compounds with KCNQ2 inh;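 note: 0% = vehicle negative controls with stimulus buffer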
KCNQ2 patch conf: rat KCNQ2 channel inhibitors, confirmation, cell-based, automated patch clamp, single concentration. shares compounds with KCNQ2 inh. KCNQ2-expressing cells, automated patch clamp current. calls only at 10 µM. 550 compounds, 49% hits. AID 588531, 2011
An asterisk follows results filed as active; i = inactive; · = no result given; + = active, no number. Unless noted, the rule behind the calls is not given here.

SMILES | KCNQ2 inh | KCNQ2 enhance | KCNQ2 inh conf | KCNQ1 spec | CHO Tl ctr | others
Cc1cccc(NC(=O)NNC(=O)COc2ccc3ccccc3c2)c1 | i | · | · | · | ·
O=C1CC(O)(C(F)F)Oc2ccc3ccccc3c21 (stereo not drawn) | i | 0.79 | · | · | ·
CC(C)c1nc(SCC(=O)Nc2ccc(C(=O)O)cc2)c2c3c(sc2n1)CCCC3 | i | · | · | · | ·
COc1cc(OC)c(C(=O)N2CCN(c3ccccn3)CC2)cc1OC | i | · | · | · | ·
Cc1ccccc1CC1(CO)CCCN(C(=O)c2cccc(Cl)c2)C1 (stereo not drawn) | -6.8* | -6.8 | -27%* | i | i | KCNQ2 patch conf=i
CC(=O)c1sc(NC(=O)CN2C(=O)C3CC=CCC3C2=O)nc1-c1ccccc1 (stereo not drawn) | i | · | · | · | ·
CNC(=O)c1ccc(-c2sc3nc(N4CCOCC4)c4c(c3c2N)CCCC4)o1 | -9.5* | -9.5 | -22%* | i | i | KCNQ2 patch conf=i
CCN(CCCn1c(SCC#N)nc2ccccc2c1=O)c1ccccc1 | -8.8* | -8.8 | i | i | i
CCOc1cccc(C2/C(=C(/O)c3ccc4c(c3)CC(C)O4)C(=O)C(=O)N2Cc2ccncc2)c1 (stereo not drawn) | i | · | · | · | ·
O=C(Nc1cc([N+](=O)[O-])ccc1N1CCCC1)c1cccs1 | i | · | · | · | ·
O=C(CN(Cc1ccccc1F)S(=O)(=O)c1ccc(Cl)cc1)NCCC1=CCCCC1 | i | · | · | · | ·
CC(C)(C)n1nnnc1C(c1ccccn1)N(Cc1ccccc1)Cc1ccc(Cl)cc1 (stereo not drawn) | -7.7* | -7.7 | -28%* | i | i | KCNQ2 patch conf=i
CCc1ccc(C(=O)COC(=O)c2ccc(Cl)nc2)cc1 | i | 0.65 | · | · | ·
Cn1c(CNc2ccc(Cl)cc2)nnc1SCc1ccccc1 | i | · | · | · | ·
CCOc1cc(CNCCO)cc(Br)c1OCc1ccc(Cl)cc1 | -8.1* | -8.1 | i | i | i
COc1ccc(N2C(=O)NC(NS(=O)(=O)c3ccc(NC(C)=O)cc3)(C(F)(F)F)C2=O)cc1 (stereo not drawn) | i | 0.46 | · | · | ·
CC(=O)Nc1ccc(NC(=O)CC(C)n2ccnc2)cc1 (stereo not drawn) | i | · | · | · | ·
COCCCN(C(=S)Nc1cc(Cl)cc(Cl)c1)C(C)c1ccccn1 (stereo not drawn) | -8.5* | -8.5 | i | i | i
COC(=O)c1cc(=O)n(Cc2ccc(OC)c(OC)c2)c(=Nc2ccc(F)cc2)s1 | i | · | · | · | ·
Cc1ccc(C(=O)N2CCC3(CC2)Oc2ccc(Cl)cc2C(=O)C32CC(c3cccnc3)=NO2)s1 (stereo not drawn) | i | · | · | · | ·
COc1ccccc1C(=O)Nc1ccccc1C(=O)NC1CCCCC1 | i | 0.1 | · | · | ·
COC(=O)c1ccccc1NC(=O)c1ccccc1N(C)S(=O)(=O)c1ccccc1 | i | · | · | · | ·
C=CCOc1ccc(/C=N/NC(=O)CN2CCCCC2)cc1OC | i | 0.1 | · | · | ·
Cc1ccc(OCC(=O)N2CCc3ccccc3C2)c(C)c1 | -7.8* | -7.8 | -30%* | i | i | KCNQ2 patch conf=+
CC(=O)C1=C(O)C(=O)N(c2ccccn2)C1c1ccccc1[N+](=O)[O-] (stereo not drawn) | i | · | · | · | ·
SMILES | KCNQ2 inh | KCNQ2 enhance | KCNQ2 inh conf | KCNQ1 spec | CHO Tl ctr | others
O=C(COc1ccccc1[N+](=O)[O-])Nc1ccc2c(c1)OCO2 | i | · | · | · | ·
O=C(COc1ccc(F)cc1)N(c1ccccn1)C1CCCCC1 | -6.8* | -6.8 | -28%* | i | i | KCNQ2 patch conf=+
C=CCSc1nc2sc3c(c2c(=O)n1-c1ccc(C)cc1)CCN(C)C3 | i | · | · | · | ·
Cc1cc(NC(=O)Nc2cccc(Cl)c2)n(-c2ccccc2)n1 | i | 1.1 | · | · | ·
CN(C)c1nc(NCc2ccccc2)nc(SCC(=O)Nc2ccccc2Cl)n1 | -6.9* | -6.9 | i | i | i
CC(C)c1ccc(C(=O)N/N=C/c2cccc(Cl)c2Cl)cc1 | -9.5* | -9.5 | i | i | i
Cc1ccc(C(=O)NCC(c2ccco2)N2CCc3ccccc32)cc1 (stereo not drawn) | i | · | · | · | ·
Cc1ccc(S(=O)(=O)CC(O)COc2ccc(F)cc2Cl)cc1 (stereo not drawn) | i | 2.6 | · | · | ·
O=C(c1ccco1)N(CCC(c1ccccc1)c1ccco1)Cc1ccc(F)cc1 (stereo not drawn) | -7.8* | -7.8 | -46%* | -46%* | -42%* | KCNQ2 patch conf=+
CCCCOC(=O)c1ccc(NC(=O)C(=O)CC(=O)c2ccc(OC)cc2)cc1 | i | · | · | · | ·
O=C(Nc1ccc(N2CCOCC2)cc1)Nc1ccc(Cl)c(Cl)c1 | -6.6* | -6.6 | -28%* | i | i | KCNQ2 patch conf=i
Cc1onc(-c2c(Cl)cccc2Cl)c1/C(N)=N/OC(=O)C(C)(C)C | i | 0.14 | · | · | ·
CCCn1ncc(C(=O)NC2CCCN(Cc3ccc(Cl)cc3)C2)c1C (stereo not drawn) | i | · | · | · | ·
COc1ccc(/C=C2\SC(=S)NC2=O)cc1OS(=O)(=O)c1ccc(NC(C)=O)cc1 | i | · | · | · | ·
O=C(Nc1cccc(C(F)(F)F)c1)c1ccc2nc(-c3ccco3)c(-c3ccco3)nc2c1 | -8.5* | -8.5 | -30%* | i | i | KCNQ2 patch conf=+
C/C(=N\Nc1ccc([N+](=O)[O-])cc1)c1ccc(N)cc1 | i | · | · | · | ·
Cc1ccc(CNS(=O)(=O)c2ccc(C(C)(C)C)cc2)n1C | -7.1* | -7.1 | · | i | i | KCNQ2 patch conf=+
COc1ccc(S(=O)(=O)NC2CCSc3ccccc32)cc1OC (stereo not drawn) | i | · | · | · | ·
O=C(C1=C(O)C(=O)N(c2ccccc2)C1c1ccc([N+](=O)[O-])cc1)c1cccs1 (stereo not drawn) | i | 0.63 | · | · | ·
CCN(CC(=O)Nc1ccc(S(=O)(=O)N2CCCCC2)cc1)Cc1ccccc1 | i | · | · | · | ·
CCOC(=O)c1ccccc1NC(=O)C1CSC2(C)CCC(=O)N12 (stereo not drawn) | i | · | · | · | ·
CCOc1ccc(NC(=O)CSc2nc3ccccc3nc2N2CCOCC2)cc1 | i | 0.25 | · | · | ·
CCCCN(C(=O)C1CC(=O)N(Cc2ccc(C)cc2)C1)c1c(N)n(CCCC)c(=O)[nH]c1=O (stereo not drawn) | i | · | · | · | ·
Cc1noc(C)c1CSc1nc2sc(C)c(C)c2c(=O)n1-c1ccccc1 | i | · | · | · | ·
O=C(O)Cc1sc(Nc2cccc3ccccc23)nc1-c1ccc(Cl)cc1 | -8.2* | -8.2 | i | i | i
SMILES | KCNQ2 inh | KCNQ2 enhance | KCNQ2 inh conf | KCNQ1 spec | CHO Tl ctr | others
C/C=C/c1ccc(OCC(=O)NCc2ccccc2OC)c(OC)c1 | -6.7* | -6.7 | i | i | i
Cn1c(=O)c2c(SCC(=O)N3CCCC3)nc(-c3ccccc3)nc2n(C)c1=O | i | 2.4 | · | · | ·
CCCCC(CC)COC1(c2ccccc2)OC(=O)c2ccccc21 (stereo not drawn) | -9.7* | -9.7 | -33%* | i | i | KCNQ2 patch conf=i
Cc1cc(C)cc(NC(=O)CSCc2cc(=O)n3ccsc3n2)c1 | i | · | · | · | ·
CCN(Cc1ccccc1)C(c1ccncc1)c1nnnn1C(C)(C)C (stereo not drawn) | i | · | · | · | ·
CSc1ccccc1NC(=O)CN(C)C(=O)Cc1c(F)cccc1Cl | i | · | · | · | ·
CC(C)C(c1nnnn1C1CCCCC1)N1CCc2ccccc21 (stereo not drawn) | i | · | · | · | ·
